From PubChem BioAssay AID1159580 (chemical genetic matrix, 2015)
“And” between values parts separate entries of the source, which are not always exact repeats. Equal values may be shown once. The campaign covered roughly 5,500 compounds. About 2,000 (36%) were called active. Another 18% or so got no clear call; they are omitted. Cut-off read from the data, not from the text of the source: active = normalized growth mostly below about 0.91 (no sharp cut-off); inconclusive = no clear call, values can overlap the other calls; inactive = mostly above about 0.92. Some of the results follow.

Experiment: chemical genetic growth profiling, strain panel (AID 1159580);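 note: tested at 20 µM; growth read once vehicle control cultures reached saturation at 30 °C; 1 = growth at the plate median or of vehicle wells; lower values mean less growth of the strain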
Conditions: S. cerevisiae deletion strains, growth OD

Measured: normalized growth

CN1CCc2cc3c(cc2C1O)OCO3 (centres undefined)
inactive: locus YAL021C, strain ccr4, stronger effect = lower value 1.03 | locus YAL026C, strain drs2, stronger effect = lower value 0.986 | locus YAL030W, strain snc1, stronger effect = lower value 0.993 | locus YBL061C, strain skt5, stronger effect = lower value 0.984 | locus YBR009C, strain hhf1, stronger effect = lower value 1.01 | locus YBR021W, strain FUR4, stronger effect = lower value 1.08 | locus YBR023C, strain chs3, stronger effect = lower value 1.01 | locus YBR171W, strain sec66, stronger effect = lower value 0.978 | locus YBR229C, strain ROT2, stronger effect = lower value 0.954 | locus YBR231C, strain swc5, stronger effect = lower value 0.954 | locus YBR279W, strain paf1, stronger effect = lower value 1 | locus YCL011C, strain gbp2, stronger effect = lower value 1.01 | locus YCL016C, strain dcc1, stronger effect = lower value 1.01 | locus YCL029C, strain bik1, stronger effect = lower value 0.982 | locus YCL061C, strain MRC1, stronger effect = lower value 1 | locus YCL069W, strain vba3, stronger effect = lower value 0.988 | locus YCR088W, strain abp1, stronger effect = lower value 0.988 | locus YDL005C, strain med2, stronger effect = lower value 0.992 | locus YDL035C, strain GPR1, stronger effect = lower value 0.993 | locus YDL040C, strain nat1, stronger effect = lower value 0.995 | locus YDL074C, strain BRE1, stronger effect = lower value 1.03 | locus YDL101C, strain DUN1, stronger effect = lower value 0.977 | locus YDL185W, strain tfp1, stronger effect = lower value 0.969 | locus YDL192W, strain arf1, stronger effect = lower value 0.998 | locus YDR001C, strain nth1, stronger effect = lower value 0.994 | locus YDR069C, strain doa4, stronger effect = lower value 0.969 | locus YDR101C, strain arx1, stronger effect = lower value 1.02 | locus YDR137W, strain rgp1, stronger effect = lower value 0.981 | locus YDR150W, strain NUM1, stronger effect = lower value 0.987 | locus YDR159W, strain sac3, stronger effect = lower value 0.946 | locus YDR162C, strain NBP2, stronger effect = lower value 0.943 | locus YDR195W, strain ref2 0.934 | locus YDR297W, strain sur2, stronger effect = lower value 1.01 | locus YDR318W, strain mcm21, stronger effect = lower value 0.978 | locus YDR334W, strain swr1, stronger effect = lower value 0.993 | locus YDR335W, strain msn5, stronger effect = lower value 1.01 | locus YDR388W, stronger effect = lower value 0.956 | locus YDR392W, strain spt3, stronger effect = lower value 0.926 | locus YDR502C, strain sam2, stronger effect = lower value 0.973 | locus YEL003W, strain gim4, stronger effect = lower value 0.966 | locus YEL037C, strain rad23, stronger effect = lower value 1 | locus YEL061C, strain CIN8 (second series), stronger effect = lower value 0.987 | locus YEL061C, strain CIN8, stronger effect = lower value 0.99 | locus YER015W, strain faa2, stronger effect = lower value 0.996 | locus YER016W, strain bim1, stronger effect = lower value 0.986 | locus YER110C, stronger effect = lower value 0.977 | locus YER111C, strain swi4, stronger effect = lower value 0.992 | locus YER155C, strain BEM2 (second series), stronger effect = lower value 0.962 | locus YER155C, strain BEM2, stronger effect = lower value 0.984 | locus YER167W, strain BCK2, stronger effect = lower value 0.986 | locus YFR010W, strain ubp6, stronger effect = lower value 0.979 | locus YGL078C, strain dbp3, stronger effect = lower value 0.995 | locus YGL086W, strain mad1, stronger effect = lower value 1.05 | locus YGL167C, strain pmr1, stronger effect = lower value 0.989 | locus YGL173C, strain kem1, stronger effect = lower value 0.994 | locus YGL227W, strain vid30, stronger effect = lower value 0.986 | locus YGL240W, strain doc1, stronger effect = lower value 0.957 | locus YGL248W, strain PDE1, stronger effect = lower value 0.974 | locus YGL253W, strain hxk2, stronger effect = lower value 0.988 | locus YGR135W, strain pre9, stronger effect = lower value 0.966 | locus YGR252W, strain gcn5, stronger effect = lower value 0.95 | locus YHR013C, strain ard1, stronger effect = lower value 0.995 | locus YHR027C, strain rpn1, stronger effect = lower value 0.991 | locus YHR030C, strain SLT2, stronger effect = lower value 0.992 and 1.09 | locus YHR079C, strain IRE1 (second series), stronger effect = lower value 0.978 | locus YHR079C, strain IRE1, stronger effect = lower value 1.1 | locus YHR094C, strain hxt1, stronger effect = lower value 0.968 | locus YHR129C, strain ARP1, stronger effect = lower value 0.99 | locus YHR142W, strain chs7, stronger effect = lower value 1.01 | locus YHR200W, strain rpn10, stronger effect = lower value 0.964 | locus YIL066C, strain RNR3, stronger effect = lower value 0.989 | locus YIL073C, strain SPO22, stronger effect = lower value 0.988 | locus YIL125W, strain kgd1, stronger effect = lower value 0.988 | locus YIR030C, strain dcg1, stronger effect = lower value 0.977 | locus YJL092W, strain hpr5, stronger effect = lower value 1 | locus YJL095W, strain BCK1 (second series), stronger effect = lower value 1.01 | locus YJL095W, strain BCK1, stronger effect = lower value 0.953 and 1.06 | locus YJL115W, strain asf1, stronger effect = lower value 0.994 | locus YJL129C, strain trk1, stronger effect = lower value 0.979 | locus YJL134W, strain LCB3, stronger effect = lower value 0.989 | locus YJL154C, strain vps35, stronger effect = lower value 0.989 | locus YJL164C, strain tpk1, stronger effect = lower value 1 | locus YJL166W, strain qcr8, stronger effect = lower value 0.98 | locus YJL168C, strain set2, stronger effect = lower value 0.989 | locus YJL187C, strain SWE1 (second series), stronger effect = lower value 0.974 | locus YJL187C, strain SWE1, stronger effect = lower value 0.995 | locus YJR043C, strain POL32, stronger effect = lower value 0.975 | locus YJR066W, strain TOR1, stronger effect = lower value 0.999 | locus YJR075W, strain HOC1, stronger effect = lower value 0.976 | locus YKL009W, strain mrt4, stronger effect = lower value 0.964 | locus YKL068W, stronger effect = lower value 0.989 | locus YKL085W, strain MDH1 (second series), stronger effect = lower value 0.974 | locus YKL085W, strain MDH1, stronger effect = lower value 0.974 | locus YKL160W, strain elf1, stronger effect = lower value 0.996 | locus YKR001C, strain vps1, stronger effect = lower value 0.998 | locus YKR026C, strain gcn3, stronger effect = lower value 0.978 | locus YKR091W, strain srl3, stronger effect = lower value 0.992 | locus YLL001W, strain dnm1, stronger effect = lower value 0.983 | locus YLL026W, stronger effect = lower value 0.998 | locus YLL041C, strain sdh2, stronger effect = lower value 0.999 | locus YLR027C, strain aat2, stronger effect = lower value 0.995 | locus YLR039C, strain RIC1, stronger effect = lower value 0.928 | locus YLR058C, strain SHM2, stronger effect = lower value 0.969 | locus YLR102C, strain apc9, stronger effect = lower value 0.98 | locus YLR113W, strain HOG1, stronger effect = lower value 1.07 | locus YLR221C, strain rsa3, stronger effect = lower value 1 | locus YLR258W, strain gsy2, stronger effect = lower value 1.01 | locus YLR262C, strain YPT6 (second series), stronger effect = lower value 1.01 | locus YLR262C, strain YPT6, stronger effect = lower value 0.911 | locus YLR268W, strain sec22, stronger effect = lower value 1 | locus YLR320W, strain mms22, stronger effect = lower value 0.985 | locus YLR330W, strain CHS5, stronger effect = lower value 0.991 | locus YLR342W, strain FKS1 (second series), stronger effect = lower value 1.04 | locus YLR342W, strain FKS1, stronger effect = lower value 0.999 | locus YLR357W, strain rsc2, stronger effect = lower value 0.977 | locus YLR370C, strain arc18, stronger effect = lower value 1 | locus YLR371W, strain rom2, stronger effect = lower value 0.985 | locus YLR384C, strain iki3, stronger effect = lower value 0.981 | locus YLR418C, strain cdc73, stronger effect = lower value 0.95 | locus YML016C, strain PPZ1, stronger effect = lower value 0.992 | locus YML032C, strain rad52, stronger effect = lower value 0.974 | locus YML120C, strain ndi1, stronger effect = lower value 0.995 | locus YML124C, strain tub3, stronger effect = lower value 0.983 | locus YMR058W, strain fet3, stronger effect = lower value 1.01 | locus YMR078C, strain ctf18, stronger effect = lower value 0.984 | locus YMR125W, strain sto1, stronger effect = lower value 0.987 | locus YMR129W, stronger effect = lower value 0.987 | locus YMR205C, strain PFK2, stronger effect = lower value 0.996 | locus YMR223W, strain ubp8, stronger effect = lower value 0.956 | locus YMR231W, strain pep5, stronger effect = lower value 0.979 | locus YMR263W, strain SAP30, stronger effect = lower value 0.981 | locus YMR307W, strain GAS1, stronger effect = lower value 0.951 | locus YNL067W, strain RPL9B, stronger effect = lower value 0.97 | locus YNL071W, strain lat1, stronger effect = lower value 1 | locus YNL153C, strain GIM3, stronger effect = lower value 0.968 | locus YNL183C, strain NPR1, stronger effect = lower value 0.999 | locus YNL209W, strain ssb2, stronger effect = lower value 1 | locus YNL233W, strain BNI4, stronger effect = lower value 0.998 | locus YNL248C, strain rpa49, stronger effect = lower value 1 | locus YNL250W, strain rad50, stronger effect = lower value 0.988 | locus YNL271C, strain bni1, stronger effect = lower value 0.982 | locus YNL298W, strain CLA4, stronger effect = lower value 0.956 | locus YNL307C, strain MCK1, stronger effect = lower value 0.988 | locus YNL322C, strain KRE1 (second series), stronger effect = lower value 1 | locus YNR049C, strain mso1, stronger effect = lower value 1 | locus YNR052C, strain pop2, stronger effect = lower value 0.982 | locus YOL012C, strain htz1 1.7 | locus YOL147C, strain pex11, stronger effect = lower value 0.986 | locus YOR001W, strain rrp6, stronger effect = lower value 0.961 | locus YOR061W, strain CKA2, stronger effect = lower value 0.969 | locus YOR069W, strain VPS5, stronger effect = lower value 0.994 | locus YOR070C, strain gyp1, stronger effect = lower value 0.993 | locus YOR080W, strain dia2, stronger effect = lower value 0.977 | locus YOR083W, strain WHI5, stronger effect = lower value 1.01 | locus YOR106W, strain vam3, stronger effect = lower value 1.01 | locus YOR136W, strain idh2, stronger effect = lower value 0.989 | locus YOR144C, strain elg1, stronger effect = lower value 0.977 | locus YOR184W, strain ser1, stronger effect = lower value 0.959 | locus YOR231W, strain MKK1, stronger effect = lower value 1.09 | locus YOR265W, strain rbl2, stronger effect = lower value 1.01 | locus YOR270C, strain vph1, stronger effect = lower value 0.995 | locus YOR290C, strain snf2, stronger effect = lower value 1.04 | locus YOR316C, strain cot1, stronger effect = lower value 0.979 | locus YPL051W, strain arl3, stronger effect = lower value 0.994 | locus YPL078C, strain atp4, stronger effect = lower value 1.01 | locus YPL106C, strain sse1, stronger effect = lower value 0.994 | locus YPL240C, strain hsp82, stronger effect = lower value 0.99 | locus YPL241C, strain CIN2, stronger effect = lower value 0.988 | locus YPL256C, strain CLN2, stronger effect = lower value 1.08 | locus YPR119W, strain clb2, stronger effect = lower value 0.982 | locus YPR141C, strain kar3, stronger effect = lower value 0.978 | locus YPR163C, strain tif3, stronger effect = lower value 0.987 | locus YPR167C, strain met16, stronger effect = lower value 0.99 | strain wtn01, stronger effect = lower value 1.04
